Screening data (PubChem)
GALK inh: qHTS Assay for Inhibitors of Human Galactokinase (GALK): NCGC Sytravon Library Screen; P51570; recombinant GALK, Kinase-Glo ATP luminescence, 1 h; Potency, µM (doses to about 57.5 µM), without a hit: top-dose activity, negative = inhibition, most hits filed as inhibitors; 44,000 tested, under 10 active;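 note: plate controls were full GALK reaction for no effect and reaction lacking GALK for full effect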
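Human GALK (5 nM) was incubated with 35 uM ATP and 100 uM galactose in 20 mM HEPES pH 8.0 with MgCl2, NaCl, DTT and BSA for 1 h at room temperature. Remaining ATP was measured by Kinase-Glo Plus luminescence.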
TSG101-PTAP inh: qHTS Validation Assay for Inhibitors of HIV-1 Budding by Blocking the Interaction of PTAP/TSG101: Sytravon Library Screen; Fluorescence polarization, FITC-PTAP peptide/Tsg101, 20 min; AID 1347069, 2019; 44,000 tested, under 10 active; Potency, µM (highest dose often 115 µM), usual class: inhibitors; note: potency is the fitted concentration of half-maximal effect; 0% is about no effect
Target sequence (Q99816 whole entry, looked up): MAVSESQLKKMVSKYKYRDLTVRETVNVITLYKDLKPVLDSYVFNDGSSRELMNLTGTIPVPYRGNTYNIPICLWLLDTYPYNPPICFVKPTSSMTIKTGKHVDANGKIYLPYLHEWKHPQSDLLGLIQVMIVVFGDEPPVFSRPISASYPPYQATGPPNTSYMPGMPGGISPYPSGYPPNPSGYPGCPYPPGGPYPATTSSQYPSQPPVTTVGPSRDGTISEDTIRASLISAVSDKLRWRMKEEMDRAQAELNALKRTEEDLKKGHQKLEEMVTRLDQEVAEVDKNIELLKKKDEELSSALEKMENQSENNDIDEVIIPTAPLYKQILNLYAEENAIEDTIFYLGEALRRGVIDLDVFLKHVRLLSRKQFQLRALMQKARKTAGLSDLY
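Fluorescence polarization: Tsg101 binding domain (10 uM final) in 10 mM HEPES pH 7.5, 0.15 M NaCl, 0.01% Tween 20, 3 mM EDTA, 0.1 mM TCEP; compounds pinned; FITC-PTAP peptide 50 nM final; 20 min, r.t.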
FH mod: Identification of activators of human fumarate hydratase by quantitative high-throughput screening; 54,000 compounds, 0.22% hits; Potency, µM (top dose mostly 79.9 µM), without a hit: top-dose activity change, negative = inhibition, hits mostly inhibitors; Fumarate hydratase, mitochondrial (Homo sapiens), P07954; FH coupled MDH/diaphorase resazurin fluorescence, 15 min; note: potency is the fitted concentration of half-maximal effect; % is set by controls: 0 for no effect and ±100 for the full control effect; the screen sought activators but most active calls are inhibition curves; nearly all actives have a fitted effect of over 45% in size
NTMT1 inhibitor: Primary qHTS for Inhibitors of N-terminal methyltransferase 1 (NTMT1): MTaseGlo Assay; NTMT1 MTase-Glo SAH luminescence, purified enzyme; N-terminal Xaa-Pro-Lys N-methyltransferase 1 (Homo sapiens), Q9BV86; Potency, µM (highest dose often 114 µM), inactives show top-dose activity change, negative = inhibition, actives largely listed as inhibitors; 59,000 compounds, 2.5% hits;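 note: potency is the fitted concentration of half-maximal effect; plate controls were DMSO vehicle for no effect and no enzyme for full effect; nearly all actives have a fitted effect of over 65% in size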
Target sequence (Q9BV86 whole entry, looked up): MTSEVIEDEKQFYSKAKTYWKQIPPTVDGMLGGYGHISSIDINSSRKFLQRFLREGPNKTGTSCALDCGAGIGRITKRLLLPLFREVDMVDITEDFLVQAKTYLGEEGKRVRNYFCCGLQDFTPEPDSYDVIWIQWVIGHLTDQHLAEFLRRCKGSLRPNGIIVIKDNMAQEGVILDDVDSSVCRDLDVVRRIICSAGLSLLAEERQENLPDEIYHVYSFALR
B2AR arrestin ag: qHTS assay of beta-arrestin-biased ligands of beta2-adrenergic receptor: NCGC Sytravon Library Screen | 44,000 tested, under 10 active | Beta-2 adrenergic receptor (Homo sapiens), P07550 | Potency, µM (series often up to 46.1 µM), usual class: activators | HTLA Tango cells, beta-arrestin recruitment, luciferase luminescence, 18 h;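 note: potency is the fitted concentration of half-maximal effect; 0% = DMSO and full agonism = EC100 isoproterenol or metaproterenol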
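Receptor–beta-arrestin recruitment read by tTA-responsive luciferase: compound titrations (up to 46 µM) incubated 18 h with Tango cells, then luminescent substrate 15 min at room temperature. Concentration-response fits classified by r2, efficacy and activity.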
* = called active by the depositor; i = inactive; ? = inconclusive; / = no result given; ! = not active in a repeat; [ ] = another dose, or the depositor's remark. The full list was thinned out, with hits kept by preference. Calls come from the whole dose curve; as a rule, active = well fitted curve in the direction sought with a large enough effect; inconclusive = small, poorly fitted or top-dose-only effect, or another doubt; inactive = no such curve, though single readings can be large; an effect the other way counts as inactive or inconclusive.

SMILES | GALK inh | TSG101-PTAP inh | FH mod | NTMT1 inhibitor | B2AR arrestin ag
NC1CCC(N[C@@H]2C[C@H]2c2ccccc2)CC1 (stereo not given in full) | / | / | 1% | ? | /
Cc1cc(-n2c(=O)ccc3cnc4[nH]ccc4c32)ccc1F | / | / | / | -6% | /
COC(=O)[C@H](O)[C@H]1C(C)(C)[C@H](OC(C)=O)[C@@]2(O)C(=O)[C@]1(C)C1CC[C@]3(C)C(CC(=O)O[C@H]3c3ccoc3)[C@]13O[C@@H]32 (stereo not given in full) | / | / | ? | 8%[29.8 µM] | /
C[n+]1c2cc(N)ccc2cc2ccc(N)cc21 (tested in a mixture with another compound) | / | / | -12%[53.3 µM] | 40µM* | /
Cc1ccccc1C(=O)N1CCc2cc(-c3nc(NC(=O)c4ccc5c(c4)OCO5)sc3C)ccc21 | / | / | / | 4% | /
CC1(C)Cc2c(sc(NC(=S)NC(=O)c3ccccc3)c2C(=O)O)CO1 | / | / | -4%[53.3 µM] | 79µM*! | /
CCNc1cc(NC2CCC(O)CC2)nc(Nc2ccc3c(ccn3Cc3ccccc3)c2)n1 (stereo not given) | / | / | 14%[53.3 µM] | ? | /
O=C(NCCc1ccccc1)c1ccc(Cn2c(SCc3ccccc3F)nc3cccnc32)cc1 | 1% | i | -19% | 89µM* | i
CN1CCN(C(=O)c2ccc3cc(CCNc4ncnc5ccc(C#N)cc45)ccc3c2)CC1 | / | / | 4% | -12%[57.5 µM] | /
CCN1CCN(Cc2ccc(-c3cc4c(NC(C)c5ccccc5)ncnc4[nH]3)cc2)CC1 (stereo not given) | / | / | -3% | 14µM* | /
O=C(O)C[C@H](O)C[C@H](O)/C=C/c1c(C2CC2)nc2ccccc2c1-c1ccc(F)cc1 | / | / | 10% | 40µM*! | /
CN(C)c1ccc(CNC(=O)c2ccc3nc(Cc4ccccc4)oc3c2)cc1 | 0% | i | ? | -10% | i
NC(Cc1c[nH]c2ccccc12)C(=O)NC(CCC(=O)O)C(=O)O (stereo not given) | / | / | 6% | 2%[57.5 µM] | /
COc1cc(-c2nc3nc[nH]n3c2Nc2ccc(C(C)C)cc2)ccc1O | 5% | i | -32% | 45µM* | i
CCOc1ccc(C(=O)Oc2ccc(-c3nc4ccccc4[nH]3)cc2)cc1Cl | / | / | / | 5% | /
COC(=O)N(CC(=O)O)Cc1cccc(OCc2nc(-c3ccc(Cl)cc3)oc2C)c1 | / | / | / | 9% | /
Cc1c(F)cccc1NC(=O)Nc1ccc(Cl)c(S(=O)(=O)[C@H]2CCCNC2)c1O | / | / | / | 12% | /
Cc1cnc(-c2ccccc2C(C)C)nc1NCC1CCN(C2COC2)CC1 | / | / | / | 3%[57.5 µM] | /
O=c1ccc2ccc(OCCCCN3CCN(c4cccc5sccc45)CC3)cc2[nH]1 | / | / | 5% | ? | /
Cc1cc(-c2nnc3n2CCCCCCC3)c(C)n1-c1ccccc1 | / | / | / | 1% | /
COCCN1C(=O)c2ccccc2NC1c1ccc(OC)c(COc2c(C)cc(NC(C)=O)cc2C)c1 (stereo not given) | / | / | / | 13% | /
S=C(NCCCc1cnc[nH]1)NCCCN(Cc1ccc(Cl)c(Cl)c1)c1ccccn1 | / | / | / | 3% | /
COc1ccc(NCc2ccc(O)c3ncccc23)nc1 | / | / | / | -1% | /
CCOc1ccccc1C(=O)N1CCC(c2nc3ccccc3o2)CC1 | 1% | i | -6% | 89µM* | i
CCN1CCN(Cc2ccc(-c3cc4c(N[C@H](C)c5ccccc5)ncnc4[nH]3)cc2)CC1 | / | / | -7%[53.3 µM] | 22µM* | /
SMILES | GALK inh | TSG101-PTAP inh | FH mod | NTMT1 inhibitor | B2AR arrestin ag
Cc1ccccc1NC(=O)Cn1c(=O)n(CCCC(=O)NCc2ccc3c(c2)OCO3)c(=O)c2ccccc21 | 6% | i | -2% | 89µM* | i
COc1ccc(Nc2ncnc3sc4c(c23)CCCC4)cc1 | 1% | i | -10% | 22µM* | i
COc1ccc(C(=O)CN2CCN(S(=O)(=O)c3ccc(C(C)C)cc3)CC2)cc1 | 1% | i | -5% | 56µM* | i
CN1CCc2cccc3c2[C@H]1Cc1ccc(O)c(O)c1-3 | / | / | ? | 22µM* | /
CCOC(=O)c1cnn(-c2ccc(C(=O)Nc3ccc(C(C)=O)cc3)cc2)c1N | 0% | i | ? | 5% | i
O=C(O)c1ccc(-n2cccc2/C=C2\SC(=O)N(Cc3ccc(F)cc3)C2=O)cc1 | / | / | / | 79µM* | /
O=c1c(O)c(-c2cc(O)c(O)c(O)c2)oc2cc(O)cc(O)c12 | / | / | -26%[53.3 µM] | 28µM*! | /
CN1CCN(c2cccc(Nc3nn4c(=O)c5ccc(F)cc5nc4s3)c2)CC1 | / | / | / | -5% | /
O=C(Nc1ccc2oc(-c3cccnc3)nc2c1)c1ccc(-c2ccccc2)o1 | 0% | i | 7% | ? | i
Cc1cc(C)cc(Oc2ccc(CNC(=O)[C@H](C)N)cc2C)c1 | / | / | / | 1% | /
O=c1c2ccccc2nc2sc(Nc3cccc(N4CCNCC4)c3)nn12 | / | / | / | 50µM*! | /
COc1cc(-n2c(=O)c3ccccc3n(Cc3cccc(Cl)c3)c2=O)cc(OC)c1OC | 0% | i | 2% | 89µM* | i
CC1CCN(c2nc3ccc(C(=O)NCCc4ccc(S(N)(=O)=O)cc4)cc3s2)CC1 | -10% | i | 3% | 89µM* | i
CC(=O)N1CCN(c2ccc(NCc3ccccc3)cc2)CC1 | / | / | / | -15% | /
CCCCCCCCCCCCCCCCC(C(=O)O)C(O)(CC(=O)O)C(=O)O (stereo not given) | / | / | ? | 3.5µM* | /
CC/C(=C(/c1ccc(/C=C/C(=O)O)cc1)c1ccc2[nH]ncc2c1)c1ccc(F)cc1Cl | / | / | / | 32µM* | /
CCOC(=O)c1c(-c2ccc(C)o2)csc1NC(=O)CSc1nnnn1-c1ccccc1 | / | / | / | 3.5µM* | /
CCOC(=O)c1ccc(NC(=O)Cn2nc3c4ccccc4n(Cc4cccc(F)c4)cc-3c2=O)cc1 | ? | i | -14% | 79µM* | i
